Activity calls are given as the source filed them. Calls follow the shape of the dose curve; as a rule, active = well fitted curve in the direction sought with a large enough effect; inactive = no such curve, though single readings can be large or run the other way.
Biological target: Lysosomal acid glucosylceramidase (Homo sapiens) (UniProt P04062)
Assay: qHTS Assay for Inhibitors and Activators of N370S glucocerebrosidase as a Potential Chaperone Treatment of Gaucher Disease: Primary Screen Confirmation Using LC/MS
Conditions: N370S GC spleen homogenate, 4MU-glucoside, LC/MS detection
Excerpt: NIH Chemical Genomics Center [NCGC] NIH Molecular Libraries Probe Production Centers Network [MLPCN] MLPCN Grant: MH086442-01 Assay Submitter (PI): Wei Zheng Glucocerebrosidase (GC) catalyzes the hydrolysis of beta-glucocerebroside to glucose and ceramide in lysosomes. Mutations in the glucocerebrosidase gene result in Gaucher disease, an autosomal recessive lysosomal storage disorder. Many of the mutations encountered in patients with Gaucher disease are missense alterations that may cause misfolding, decreased stability and/or mistrafficking of this lysosomal protein. […] These inhibitors include iminosugar analogs and three non-iminosugar inhibitors identified from a previous HTS of 62,000 compounds with the wild type recombinant enzyme. However, the enhancement of enzyme activity by the chaperone action of an enzyme inhibitor must be balanced against the direct inhibition of the enzyme. An enzyme activator could also function as a chaperone by binding to the enzyme and helping to correct its misfolding and mistrafficking. While activators for GC have not yet been identified, they may have better therapeutic potential than inhibitors. Therefore the discovery and development of chemical activators may provide a new strategy for the chaperone therapy. We have optimized a new assay using N370S mutant GC derived from the spleen of a Gaucher patient. […] In addition, the MLPCN compound library has expanded, which increases the chance of finding new and better probes. This assay uses liquid chromatography linked to a mass spectrometer to assess the ability of glucocerebrosidase in the spleen homogenate to cleave either 4-methylumbelliferyl-beta-D-glucopyranoside substrate or a labeled version of the natural substrate, glucosylceramide.
NCGC Assay Protocol Summary: This is a fluorogenic enzyme assay with 4-methylumbelliferyl-beta-D-glucopyranoside as the substrate and N370S glucocerebrosidase from human spleen homogenate as the enzyme preparation. Upon the hydrolysis of this fluorogenic substrate, the resulting product, […] which can be detected by a standard fluorescence plate reader. Data were normalized to the controls for basal activity (without enzyme) and 100% activity (with enzyme). The AC50 values were determined from concentration-response data modeled with the standard Hill equation. Assay buffer: 50 mM citric acid (titrated with potassium phosphate to pH 5.0), 100 mM potassium chloride, 10 mM sodium chloride, 1 mM magnesium chloride, 0.01% Tween-20. […] Compounds were monitored using fluorescence detection with an excitation wavelength of […]. […]

Sequence of Lysosomal acid glucosylceramidase (Homo sapiens) (P04062 whole entry N409S): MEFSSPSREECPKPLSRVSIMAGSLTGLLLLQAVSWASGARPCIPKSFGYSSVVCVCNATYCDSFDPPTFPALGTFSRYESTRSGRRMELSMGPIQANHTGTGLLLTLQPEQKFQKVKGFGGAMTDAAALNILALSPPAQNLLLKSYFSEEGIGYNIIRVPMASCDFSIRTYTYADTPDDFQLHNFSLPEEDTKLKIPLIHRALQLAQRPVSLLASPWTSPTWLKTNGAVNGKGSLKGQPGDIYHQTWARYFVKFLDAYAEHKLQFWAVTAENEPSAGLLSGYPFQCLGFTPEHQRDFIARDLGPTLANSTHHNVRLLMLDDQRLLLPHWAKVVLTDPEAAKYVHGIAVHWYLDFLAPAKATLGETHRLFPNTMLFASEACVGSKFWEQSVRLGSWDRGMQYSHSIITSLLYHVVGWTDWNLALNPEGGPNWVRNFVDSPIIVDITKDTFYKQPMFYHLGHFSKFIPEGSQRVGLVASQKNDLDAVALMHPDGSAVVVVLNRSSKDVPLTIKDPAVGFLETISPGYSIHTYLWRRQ

Potency, active:
Cc1cc(C)n2ncc(C(=O)Nc3ccc(Br)cc3)c2n1 1190 nM, Cc1cc(C)n2ncc(C(=O)Nc3ccc(C(F)(F)F)cc3)c2n1 1340 nM, C#Cc1ccc(NC(=O)c2cnn3c(C)cc(C)nc23)cc1 3730 nM, O=C(Nc1ccccc1Sc1ccccc1)c1cnn2c1NC(=C1CC1)C=C2C(F)F 3000 nM
